“And” between values parts separate entries of the source, which are not always exact repeats. Equal entries are not always repeated. Inconclusive results are not listed. The source made the active and inactive calls. Calls follow the shape of the dose curve; as a rule, active = well fitted inhibition curve with a large enough effect; inconclusive = small, poorly fitted or top-dose-only effect; inactive = no such curve, though single readings can be large or run the other way.

Data on 35 compounds can be found in PubChem BioAssay (NCATS).
% is scaled to controls: 0 for no effect and ±100 for the full control effect; potency is read from the fitted curve at half-maximal effect.

This experiment in a line: Primary qHTS for inhibitors of nuclear receptor binding SET domain protein 2 (NSD2) in an RCH-ACV wild type WT cells (2C) (AID 1645877). Also: nearly all actives have a fitted effect of over 70% in size. As to conditions: RCH-ACV (leukaemia line) NSD2 WT (2C) viability, CellTiter-Glo, 72 h; series mostly up to 44.9 µM; activity change, negative = cell killing: at the top concentration.
On to `C=CC(=O)N1CCN(C(=O)CNc2cc(-c3ccccc3Cl)c(Cl)cc2OC)CC1`, for which the Potency is 16.3 µM (active).

Consider `CCOC(=O)N1CCC(CN(Cc2ccc(Cl)cc2)Cc2ccc([N+](=O)[O-])s2)C1` (stereo not given), for which the Potency was 20.5 µM (active).

Take `COc1nc2ccc(Br)cc2cc1[C@@H](c1ccccc1)[C@@](O)(CCN(C)C)c1cccc2ccccc12`: the Potency is 14.5 µM (active).

For `CCCCNc1ncc2c(-c3ccc(S(=O)(=O)N4CCOCC4)cc3)nn(C3CCC(O)CC3)c2n1` (stereo not given), the Potency was 1.03 µM (active).

For `Cc1cc(C)c(-n2cc(C)c3c(Cl)nc(C)nc32)c(C)c1`, the “activity change, negative = cell killing” value was -24.3% (inactive).

Take `CCn1c(-c2nonc2N)nc2c(C#CCO)ncc(OCCCN)c21`: the Potency was 5.78 µM (active).

For `Cc1c(C(=O)NCc2cccnc2)nn(-c2ccc(Cl)cc2Cl)c1-c1ccc(Cl)cc1`, the Potency was 20.5 µM (active).

For `CC(F)(F)CN1CCOc2c(nn(-c3ccccc3Cl)c2-c2ccc(Cl)cc2)C1=O`, the Potency is 18.3 µM (active).

As for `CCOc1ccc(Cc2nc(-c3c(C)nc4ccccn34)cs2)cc1`, the Potency was 0.183 µM (active).

In the case of `O=C(NCCCc1ccccc1)C1CCC(CNS(=O)(=O)c2cccc3nsnc23)CC1` (stereo not given), the Potency was 11.5 µM (active).

In the case of `CCCC(=O)C1(c2ccccc2)CCN(C(=O)[C@@H](Cc2ccc(OC)cc2)NC(=O)[C@@H](N)Cc2cncn2C)CC1`, the Potency was 18.3 µM (active).

As to `CC(C)c1cc(-c2ccc(F)c3ccccc23)nc(N)n1`, the “activity change, negative = cell killing” value is -21.6% (inactive).

With `CN1CCN(C2=Nc3ccccc3Nc3ccc(OS(=O)(=O)C(F)(F)F)cc32)CC1`, the Potency is 16.3 µM (active).

With `NCC(CNc1nc(Nc2cccc(NC(=O)N3CCCC3)c2)ncc1I)C(=O)c1cccs1` (stereo not given), the Potency is 2.58 µM (active).

As for `O=S1(=O)CCN(Cc2cc(NCC3CCOCC3)c3[nH]c(-c4ccccc4)cc3c2)CC1`, the Potency was 10.3 µM (active).

`Cn1cc(-c2ccc3c(c2)CCN3C(=O)Cc2cccc(C(F)(F)F)c2)c2c(N)ncnc21`: the “activity change, negative = cell killing” value was -51.2% (inactive).

As for `CCOc1ccc(-n2c([C@@H](C)N(Cc3cccnc3)C(=O)Cc3ccc(OC(F)(F)F)cc3)nc3ncccc3c2=O)cc1`, the Potency was 18.3 µM (active).

For the compound `CC(C)(C)c1ccc(C(=O)Nc2cc(Cl)c(Br)cc2C(=O)O)cc1`, the Potency is 11.5 µM (active).

On to `COc1cccc(-c2cn(-c3ccc(CCN4CCC(O)CC4)cc3)c3ncnc(N)c23)c1`, for which the Potency is 1.83 µM (active).

For the compound `CN(C)CCCn1cc(C2=C(c3c[nH]c4ccccc34)C(=O)NC2=O)c2ccccc21`, the Potency was 3.25 µM (active).

In the case of `O=C(NCCN1CCC(n2c(=O)[nH]c3ccccc32)CC1)c1ccc2ccccc2c1`, the Potency was 16.3 µM (active).

For `CCCCNc1ncc(-c2ccc(CN3CCOCC3)cn2)c(NC2CCC(O)CC2)n1` (stereo not given), the Potency is 632 nM (active) and 1.15 µM (active).

Regarding `S=C(c1ccc(-c2ccc(Cl)c(Cl)c2)o1)N1CCCCC1`, the “activity change, negative = cell killing” value was -18.2% (inactive).

For the compound `O=c1nc(-c2ccccn2)sc2ccccc12`, the Potency is 1.63 µM (active).

As for `Cc1cc(C)cc(-c2cnc3cc(Cl)c(-c4cccc(O)c4)cc3c2OCCCN)c1`, the Potency is 16.3 µM (active).

For `NC(=O)c1cccc2[nH]c(-c3ccc(C4CCCN4)cc3F)nc12` (stereo not given), the Potency is 18.3 µM (active).

As to `CN1CC2CN(c3ccc4oc5ccccc5c(=O)c4c3)CC2C1` (stereo not given), the Potency was 12.6 µM (active).

`Cc1cc(C)nc(SCC(=O)Nc2ncc(Cc3cccc4ccccc34)s2)n1`: the “activity change, negative = cell killing” value was -24.2% (inactive).

As for `CC[C@@H](Nc1c(Nc2cccc(C(=O)N(C)C)c2O)c(=O)c1=O)c1cc(C(C)C)co1`, the Potency was 16.3 µM (active).

Turning to `Cc1cccc(CC(=O)N2CCc3c2ccc(-c2cn(C)c4ncnc(N)c24)c3F)n1`, the Potency was 16.4 µM (active).

Take `CC[C@@H](C)Nc1cc(C(=O)NC2CC3CC[C@@H](C2)N3c2ccc(C(=O)C3CC3)cn2)c(C)cc1C(N)=O` (stereo not given in full): the Potency was 0.105 µM (active).

Turning to `C/C(=N\N=C(N)N)c1cc(NC(=O)CCCCCCCCC(=O)Nc2cc(/C(C)=N/N=C(N)N)cc(/C(C)=N/N=C(N)N)c2)cc(/C(C)=N/N=C(N)N)c1`, the Potency is 11.5 µM (active).

In the case of `CC(C)c1ccc(NC(=O)c2cccs2)c(-c2nc3ccccc3[nH]c2=O)c1`, the Potency is 16.3 µM (active).

As to `CCCC1(CCC)CCC2(CCN(CCCN(CC)CC)C2)CC1`, the Potency was 2.09 µM (active).

Turning to `C[C@@H]1CCCN1CCc1cc2cc(-c3ccc(C#N)cc3)ccc2o1`, the Potency was 20.5 µM (active).
